# The source made the active and inactive calls.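 The calls were made as follows, unless noted: active = inhibition of the reporter signal at or above 50%; inactive = inhibition below 50%.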
# Legend:
# [1] = inhibitors of TNFa-induced NFkB p65 translocation, primary screen, imaging, HUVEC, MLSMR starter and 10KST1 sets (AID 438;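 active = inhibition above 20% together with a positive visual image hit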;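 also: compound added about 3h40 before a 20 min TNFalpha stimulation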;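 as to inhibition: signal is the nuclear over cytoplasmic p65 intensity ratio per well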); details: HUVEC TNFa-induced p65 nuclear translocation; cell count: measured here: nuclei count (cytotoxicity indicator), at 2.08 µM; inhibition: at 2 µM, stronger effect = higher value, 0% TNFa-plus-vehicle, 100% no-TNFa wells
# [2] = reduction of polyQ htt aggregates in cells – imaging, exon1htt(103Q)mCFP cells, high-content imaging, primary screen (AID 483;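 active = visual image review flags a hit and inhibition of aggregation exceeds 20%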;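 also: compound exposure lasted 3 days before fixation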;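 as to nuclei count: percent of the per-plate median nuclei count of sample wells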); details: exon1htt(103Q)mCFP cell line, aggregate imaging, at 2 µM; inhibition of aggregation: stronger effect = higher value; nuclei count: measured here: cell count, toxicity
# [3] = endothelial E-selectin expression blockers – imaging, HUVEC, immunofluorescence, MLSMR starter and 10KST1 sets, primary screen (AID 487;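 active = visually confirmed hit in the image check and inhibition above 20%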;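 as to inhibition: signal is fraction of cell area covered by stained E-selectin grains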;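 as to nuclei count: 100% = median nuclei count of all wells on the same plate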); details: HUVEC TNFalpha-induced E-selectin immunofluorescence imaging, at 2 µM; inhibition: stronger effect = higher value; nuclei count: measured here: cell number, toxicity
# [4] = target: Voltage-gated potassium channel subunit beta-2 (Rattus norvegicus) (UniProt P62483); assay: inhibitors of rat Kvbeta2 reductase activity – biochemical, NADPH fluorescence, primary screen (AID 622;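 active = fluorescence slope higher than the sample average by over 3 SD, cut at about -0.22 in these data, passing the limit was not always enough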;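 also: slope of raw intensity against log time taken from 70 to 1610 s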); details: recombinant KvBeta, 4-cyanobenzaldehyde reduction, at 10 µM, stronger effect = higher value
# Sequence of Voltage-gated potassium channel subunit beta-2 (Rattus norvegicus) (P62483 whole entry, looked up): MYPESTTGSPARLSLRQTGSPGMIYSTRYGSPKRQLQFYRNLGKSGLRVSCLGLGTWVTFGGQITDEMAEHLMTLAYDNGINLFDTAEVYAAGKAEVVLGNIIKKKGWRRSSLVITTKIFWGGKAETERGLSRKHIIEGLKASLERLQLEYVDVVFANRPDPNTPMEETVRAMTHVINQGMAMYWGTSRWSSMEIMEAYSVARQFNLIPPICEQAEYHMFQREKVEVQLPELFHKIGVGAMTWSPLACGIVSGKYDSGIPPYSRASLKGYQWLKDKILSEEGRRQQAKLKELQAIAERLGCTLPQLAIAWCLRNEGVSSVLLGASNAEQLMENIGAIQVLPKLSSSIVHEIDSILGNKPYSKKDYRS
# [5] = target: Voltage-gated potassium channel subunit beta-2 (Rattus norvegicus) (UniProt P62483); assay: enhancers of rat Kvbeta2 NADPH turnover – biochemical, NADPH fluorescence, primary screen (AID 623;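 active = NADPH fluorescence slope more negative than the mean of all samples by about 3 SD, 99.7% confidence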;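 also: fluorescence intensity change per second fitted from 20 to 320 s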); details: Recombinant KvBeta, NADPH fluorescence decrease slope, 10 min; at 10 µM; stronger effect = lower value
# [6] = target: Alpha-2C adrenergic receptor (Homo sapiens) (UniProt P18825); assay: compounds altering alpha2C-coupled GIRK flux – cell-based, HEK293 alpha2C/GIRK1/2, thallium flux, primary screen (AID 624;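 active = fluorescence slope after compound addition differing from the mean of all screened samples at 99.7% confidence, in either direction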;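 also: slope of fluorescence ratio to pre-addition baseline per second over 15 to 24 s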); details: thallium flux BTC fluorescence, at 10 µM, actives lie on both sides
# Sequence of Alpha-2C adrenergic receptor (Homo sapiens) (P18825 whole entry, looked up): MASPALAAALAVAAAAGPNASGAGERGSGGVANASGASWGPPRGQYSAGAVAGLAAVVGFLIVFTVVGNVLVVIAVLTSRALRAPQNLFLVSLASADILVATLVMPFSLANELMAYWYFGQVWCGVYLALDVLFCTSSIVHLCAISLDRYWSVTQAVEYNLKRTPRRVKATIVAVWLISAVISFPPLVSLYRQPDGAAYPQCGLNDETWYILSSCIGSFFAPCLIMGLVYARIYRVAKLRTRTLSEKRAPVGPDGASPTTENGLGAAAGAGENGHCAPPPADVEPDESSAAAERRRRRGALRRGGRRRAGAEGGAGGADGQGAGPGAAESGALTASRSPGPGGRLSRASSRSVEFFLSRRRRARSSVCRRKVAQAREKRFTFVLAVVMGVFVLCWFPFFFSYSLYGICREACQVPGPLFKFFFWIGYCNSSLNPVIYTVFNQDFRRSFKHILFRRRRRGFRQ
# [7] = blockers of RIG-like receptor reporter activation – cell-based, Sendai virus stimulus, luciferase, 10K MLSCN set, TLR/RLR signaling modifier project, primary screen (AID 602276;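 active = inhibition at or above 50% at 10 µM; inactive = inhibition below 50%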;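 also: firefly luciferase from ISG56 promoter only with Renilla not read in this screen; 0% = Sendai virus plus DMSO and 100% = medium plus DMSO without virus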); details: HEK293 RL24 IRF3 luciferase reporter, at 10 µM, stronger effect = higher value
# [8] = TLR3 IRF3 reporter activation blockers – cell-based, poly I:C stimulus, luciferase, 10K MLSCN set, primary screen (AID 602277); details: HEK293-TLR3 RL24 IRF3 luciferase reporter, at 10 µM, stronger effect = higher value
smiles,measurement,setting,value
CCCc1nnc2n1N=C(c1ccc(-c3cc(Cl)ccc3Cl)o1)CS2,cell count,[1],248
same,inhibition,[1],6.2% (inactive)
same,inhibition of aggregation,[2],4.8% (inactive)
same,nuclei count,[2],100%
same,inhibition,[3],17.1% (inactive)
same,nuclei count,[3],89%
same,fluorescence slope,[4],-0.447 (inactive)
same,NADPH fluorescence slope,[5],-5.1e-05 (inactive)
same,slope,[6],0.00311 (inactive)
same,inhibition,[7],8.08% (inactive)
same,inhibition,[8],29.1% (inactive)
c1ccc2c(Cn3ccnc3)c[nH]c2c1,cell count,[1],410
same,inhibition,[1],6.5% (inactive)
same,inhibition of aggregation,[2],-17.6% (inactive)
same,nuclei count,[2],90%
same,inhibition,[3],-12.3% (inactive)
same,nuclei count,[3],96.2%
same,fluorescence slope,[4],-0.414 (inactive)
same,NADPH fluorescence slope,[5],-0.000163 (inactive)
same,slope,[6],0.00685 (inactive)
same,inhibition,[7],6.54% (inactive)
same,inhibition,[8],38.9% (inactive)
CC(NC(=O)C1CCCN(S(=O)(=O)c2cccs2)C1)c1ccccc1 (centres undefined),cell count,[1],816
same,inhibition,[1],-1.4% (inactive)
same,inhibition of aggregation,[2],-6.6% (inactive)
same,nuclei count,[2],106%
same,inhibition,[3],-1.1% (inactive)
same,nuclei count,[3],112%
same,fluorescence slope,[4],-0.583 (inactive)
same,NADPH fluorescence slope,[5],-4.2e-05 (inactive)
same,slope,[6],0.00498 (inactive)
same,inhibition,[7],12.2% (inactive)
same,inhibition,[8],34.2% (inactive)
COc1ccc(C2CC(c3ccc(Cl)cc3Cl)Nc3nc(N)nn32)cc1 (centres undefined),cell count,[1],578
same,inhibition,[1],2.3% (inactive)
same,inhibition of aggregation,[2],-1.8% (inactive)
same,nuclei count,[2],105%
same,inhibition,[3],-10.3% (inactive)
same,nuclei count,[3],102%
same,fluorescence slope,[4],-0.593 (inactive)
same,NADPH fluorescence slope,[5],1.1e-05 (inactive)
same,slope,[6],0.00847 (inactive)
same,inhibition,[7],13.9% (inactive)
same,inhibition,[8],36.6% (inactive)
CCOC(=O)C1=C(c2ccccc2)NC(=O)NC1c1ccc(N(C)C)cc1 (centres undefined),cell count,[1],363
same,inhibition,[1],-0.5% (inactive)
same,inhibition of aggregation,[2],14.6% (inactive)
same,nuclei count,[2],86.7%
same,inhibition,[3],-131% (inactive)
same,nuclei count,[3],118%
same,fluorescence slope,[4],-0.439 (inactive)
same,NADPH fluorescence slope,[5],-4.5e-05 (inactive)
same,slope,[6],0.00395 (inactive)
same,inhibition,[7],12.6% (inactive)
same,inhibition,[8],29.3% (inactive)
Cc1c(C#N)c2ccccc2n1CC(=O)N1CCc2ccccc2C1,cell count,[1],583
same,inhibition,[1],6% (inactive)
same,inhibition of aggregation,[2],8.7% (inactive)
same,nuclei count,[2],95.3%
same,inhibition,[3],11.5% (inactive)
same,nuclei count,[3],114%
same,fluorescence slope,[4],-0.581 (inactive)
same,NADPH fluorescence slope,[5],-4.4e-05 (inactive)
same,slope,[6],0.00747 (inactive)
same,inhibition,[7],-9.66% (inactive)
same,inhibition,[8],21.9% (inactive)
CC(C)C(NC(=O)c1ccc(S(=O)(=O)N2CCOCC2)cc1)c1nc2ccccc2[nH]1 (centres undefined),cell count,[1],276
same,inhibition,[1],15.9% (inactive)
same,inhibition of aggregation,[2],-10.8% (inactive)
same,nuclei count,[2],114%
same,inhibition,[3],8.4% (inactive)
same,nuclei count,[3],98.7%
same,fluorescence slope,[4],-0.436 (inactive)
same,NADPH fluorescence slope,[5],-9.2e-05 (inactive)
same,slope,[6],0.00591 (inactive)
same,inhibition,[7],13.3% (inactive)
same,inhibition,[8],26% (inactive)
COc1cccc(NC(=O)N2CCCC2C(=O)NC(C)C)c1 (centres undefined),cell count,[1],436
same,inhibition,[1],1.5% (inactive)
same,inhibition of aggregation,[2],-4.5% (inactive)
same,nuclei count,[2],121%
same,inhibition,[3],-49.5% (inactive)
same,nuclei count,[3],114%
same,fluorescence slope,[4],-0.601 (inactive)
same,NADPH fluorescence slope,[5],-2.2e-05 (inactive)
same,slope,[6],0.00309 (inactive)
same,inhibition,[7],10.9% (inactive)
same,inhibition,[8],13.7% (inactive)
CCOC(=O)C1=C(N)OC2=C(C(=O)CC(C)(C)C2)C1c1ccco1 (centres undefined),cell count,[1],382
same,inhibition,[1],1% (inactive)
same,inhibition of aggregation,[2],-38.9% (inactive)
same,nuclei count,[2],104%
same,inhibition,[3],-61.3% (inactive)
same,nuclei count,[3],110%
same,fluorescence slope,[4],-0.566 (inactive)
same,NADPH fluorescence slope,[5],5.5e-05 (inactive)
same,slope,[6],0.00621 (inactive)
same,inhibition,[7],-0.305% (inactive)
same,inhibition,[8],-16.2% (inactive)
CCc1nc(NCCCN2CCOCC2)c2oc3ccccc3c2n1,cell count,[1],573
same,inhibition,[1],-4.4% (inactive)
same,inhibition of aggregation,[2],-12.6% (inactive)
same,nuclei count,[2],106%
same,inhibition,[3],-55.2% (inactive)
same,nuclei count,[3],103%
same,fluorescence slope,[4],-0.465 (inactive)
same,NADPH fluorescence slope,[5],-3.3e-05 (inactive)
same,slope,[6],0.00535 (inactive)
same,inhibition,[7],17.6% (inactive)
same,inhibition,[8],25.2% (inactive)
CN(C)c1cccc2c(S(=O)(=O)Nc3ccccn3)cccc12,cell count,[1],679
same,inhibition,[1],11.1% (inactive)
same,inhibition of aggregation,[2],11.7% (inactive)
same,nuclei count,[2],101%
same,inhibition,[3],22.1% (inactive)
same,nuclei count,[3],86.9%
same,fluorescence slope,[4],-0.318 (inactive)
same,NADPH fluorescence slope,[5],-1.7e-05 (inactive)
same,slope,[6],0.00542 (inactive)
same,inhibition,[7],11.3% (inactive)
same,inhibition,[8],19.3% (inactive)
O=S(=O)(c1cccs1)N1CCN(C/C=C/c2ccccc2)CC1,cell count,[1],359
same,inhibition,[1],2.4% (inactive)
same,inhibition of aggregation,[2],-19.8% (inactive)
same,nuclei count,[2],108%
same,inhibition,[3],62.2% (inactive)
same,nuclei count,[3],94.8%
same,fluorescence slope,[4],-0.492 (inactive)
same,NADPH fluorescence slope,[5],-4.5e-05 (inactive)
same,slope,[6],0.00442 (inactive)
same,inhibition,[7],10.2% (inactive)
same,inhibition,[8],9.74% (inactive)
CNC(=O)c1nnn(Cc2ccccc2)c1NC(C)=O,cell count,[1],539
same,inhibition,[1],-14.7% (inactive)
same,inhibition of aggregation,[2],-9.5% (inactive)
same,nuclei count,[2],102%
same,inhibition,[3],-73.3% (inactive)
same,nuclei count,[3],92.3%
same,fluorescence slope,[4],-0.601 (inactive)
same,NADPH fluorescence slope,[5],4e-05 (inactive)
same,slope,[6],0.00612 (inactive)
same,inhibition,[7],-13% (inactive)
same,inhibition,[8],-3.44% (inactive)
CC(C)OC(=O)CSc1nc2cccnc2n1C1CCCCC1,cell count,[1],267
same,inhibition,[1],-9.7% (inactive)
same,inhibition of aggregation,[2],-18.5% (inactive)
same,nuclei count,[2],78.8%
same,inhibition,[3],-25.1% (inactive)
same,nuclei count,[3],106%
same,fluorescence slope,[4],-0.592 (inactive)
same,NADPH fluorescence slope,[5],-5.3e-05 (inactive)
same,slope,[6],0.00357 (inactive)
same,inhibition,[7],11.2% (inactive)
same,inhibition,[8],17.9% (inactive)
